From PubChem BioAssay
TDP1 cell noCPT: qHTS for Inhibitors of human tyrosyl-DNA phosphodiesterase 1 (TDP1): qHTS in cells in absence of CPT; DT40 Tdp1-/- hTDP1 cells, no CPT, ATP luminescence, 48 h; Potency, µM (top dose mostly 46.2 µM), for inactives: top-dose activity change, negative = growth inhibition, hits mostly inhibitors; 420,000 tested, 15% active; also: nearly all actives have a fitted effect of over 55% in size
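Compound effects on proliferation are scored in DT40 Tdp1-/-;hTDP1 cells in the absence of CPT. ATP levels (CellTiter-Glo luminescence) are recorded after a ≥48 hr, 37 °C incubation.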
KB-V1 MDR tox: kills drug-selected multidrug resistant KB-V1 cells; KB-V1 MDR cells viability, CellTiter-Glo, 72 h; Potency, µM (series often up to 46.1 µM), actives largely listed as cytotoxic; 400,000 tested, 3.4% active; AID 1347076; also: nearly all actives have a fitted effect of over 60% in size
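In this primary screen, KB-V1 cells overexpressing P-gp are incubated with library compounds (lowest to highest concentration) for 72 h at 37 degrees C before a luminescent ATP viability read.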
HT1080NT lethal: kills 2HG-producing HT-1080-NT fibrosarcoma cells | HT-1080-NT fibrosarcoma viability, CellTiter-Glo ATP luminescence, 48 h | Potency, µM (highest dose often 46.1 µM), inactives show at the highest dose activity, negative = less viability, actives largely listed as cytotoxic | AID 686970 | 360,000 tested, 1.6% active;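 also: NT is the 2HG producing partner of a matched IDH1 knockdown line; 0% = DMSO-treated cells and -100% = media-only wells without cells; nearly all actives have a fitted effect of over 55% in size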
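Toxicity toward the 2HG-producing NT line was scored as %Activity, normalised to DMSO and no-cell wells, from CellTiter-Glo luminescence after 48 hours' treatment.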
TDP1 cell CPT: growth inhibition of DT40 Tdp1-/-;hTDP1 cells with camptothecin (screen for TDP1 inhibitors). chicken DT40 Tdp1-/-;hTDP1 cells + 20 nM CPT, ATP luminescence, 48 h. Potency, µM (highest dose often 46.2 µM), for the others: top-dose activity change, negative = growth inhibition, most hits filed as inhibitors. 420,000 tested, 12% active; also: nearly all actives have a fitted effect of over 55% in size
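Chicken DT40 Tdp1-/- cells stably complemented with human TDP1 were seeded at 400 cells/well in medium containing 20 nM camptothecin, exposed to pin-transferred compounds, and grown at 37 °C for at least 48 hr. Viability was read as ATP luminescence.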
KB-3-1 tox: kills parental KB-3-1 adenocarcinoma cells; KB-3-1 viability, CellTiter-Glo ATP luminescence, 72 h; Potency, µM (titrated, usually from 46.1 µM), actives largely listed as cytotoxic; 400,000 tested, 1.4% active; also: nearly all actives have a fitted effect of over 60% in size
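KB-3-1 parental drug-naive adenocarcinoma cells in DMEM/10% FBS, incubated 72 h at 37 C with pin-transferred compounds across a concentration series. Viability by CellTiter-Glo luminescence; concentration-response curves fitted after normalization.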
HT1080 IDH1KD tx: kills HT-1080 cells with IDH1 knockdown; Potency, µM (highest dose often 46.1 µM), inactives show at the highest dose activity, negative = toxicity, most hits filed as cytotoxic; 360,000 tested, 2% active; HT-1080 IDH1 knockdown viability, ATP luminescence, 48 h;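 also: 0% = DMSO wells and -100% = cell-free medium wells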
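Knockdown cells (IDH1KD HT-1080) received compounds 2 h after plating at 750 cells/well and were kept 48 h at 37 °C in 5% FBS RPMI. A CellTiter-Glo luminescence read gave % activity for curve fitting.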
Starred values were filed as active, the others as inactive. An excerpt weighted towards active compounds, which were near 19% of everything screened. Calls follow the shape of the dose curve; as a rule, active = well fitted curve in the direction sought with a large enough effect; inconclusive = small, poorly fitted or top-dose-only effect, or another doubt; inactive = no such curve, though single readings can be large; an effect the other way counts as inactive or inconclusive. Unless noted, % is scaled to controls: 0 for no effect and ±100 for the full control effect; potency is read from the fitted curve at half-maximal effect.

For COc1cc(OC)c(OC)cc1/C=N/n1c(COc2ccccc2)n[nH]c1=S the results were TDP1 cell noCPT -27.8%, KB-V1 MDR tox inactive, HT1080NT lethal 3.6%, TDP1 cell CPT 1.0%, KB-3-1 tox inactive and HT1080 IDH1KD tx -0.1%.
CN1CCN(C2=Nc3ccccc3Sc3ccc(Cl)cc32)CC1 was read as TDP1 cell noCPT 10.6µM* and TDP1 cell CPT inconclusive.
Screening COc1cc(O)c(C(CC(=O)N2CCC(C)CC2)c2ccc(OC)c(OC)c2)c(OC)c1 (centres undefined) returned KB-V1 MDR tox inactive and KB-3-1 tox inactive.
Screening O=C(/C=C/c1ccc[nH]1)c1ccccc1 returned TDP1 cell noCPT inconclusive, KB-V1 MDR tox inactive, HT1080NT lethal 6.3%, TDP1 cell CPT 25.9µM*, KB-3-1 tox inactive and HT1080 IDH1KD tx -7.1%.
Screening CCOc1ccc(-n2c(-c3ccccc3)c[n+]3c2CCC3)cc1 returned TDP1 cell noCPT 1.03µM*, KB-V1 MDR tox inconclusive, HT1080NT lethal inconclusive, TDP1 cell CPT 1.03µM*, KB-3-1 tox inactive and HT1080 IDH1KD tx 8.2µM*.
CCOC(=O)c1c(S(=O)(=O)N2CCCC(C(=O)N3CCN(c4cccc(C)c4C)CC3)C2)c(C)n(C)c1C (centres undefined) was read as TDP1 cell noCPT 9.2µM*, KB-V1 MDR tox inactive, TDP1 cell CPT 7.31µM* and KB-3-1 tox inactive.
CCC(=O)NC1=C(Nc2ccc(N)cc2)C(=O)c2ccccc2C1=O was read as TDP1 cell noCPT 8.2µM*, KB-V1 MDR tox inactive, HT1080NT lethal -25.2%, TDP1 cell CPT inconclusive, KB-3-1 tox inactive and HT1080 IDH1KD tx -27.7%.
For Cc1sc(NC(=O)C2CSC3(C)CCC(=O)N23)nc1-c1ccc(F)cc1 (centres undefined) the results were TDP1 cell noCPT 18.4µM*, KB-V1 MDR tox inactive, HT1080NT lethal -11.0%, TDP1 cell CPT 14.6µM*, KB-3-1 tox inactive and HT1080 IDH1KD tx -18.7%.
For CCCS(=O)(=O)NCCc1csc2nc(-c3ccc(C)cc3)nn12 the results were TDP1 cell noCPT 23.1µM* and TDP1 cell CPT inconclusive.
Screening Nc1ccc(-c2nc3ccc(C(=O)O)cc3s2)cc1 returned TDP1 cell noCPT -26.4%, KB-V1 MDR tox inactive, HT1080NT lethal -24.0%, TDP1 cell CPT -29.8%, KB-3-1 tox inactive and HT1080 IDH1KD tx inconclusive.
For CCN(C(=O)CCn1cnc2onc(-c3ccc(F)cc3)c2c1=O)c1ccc(OC)cc1 the results were TDP1 cell noCPT 18.4µM*, KB-V1 MDR tox inactive, TDP1 cell CPT 16.4µM* and KB-3-1 tox inconclusive.
CCNC(=O)Cc1c(OC)ccc2cc(Br)ccc12 was read as TDP1 cell noCPT -6.0%, KB-V1 MDR tox inactive, HT1080NT lethal 0.2%, TDP1 cell CPT 4.5%, KB-3-1 tox inactive and HT1080 IDH1KD tx 0.9%.
For COc1ccccc1CNCc1ccc(OC)c2ccccc12 the results were TDP1 cell noCPT 16.4µM*, KB-V1 MDR tox inconclusive, HT1080NT lethal 14.6µM*, TDP1 cell CPT inconclusive, KB-3-1 tox inactive and HT1080 IDH1KD tx -57.8%.
Screening CCc1ccc(NC(=O)C(CC)n2c(=O)c(-c3ccccc3NC(C)=O)nc3ccccc32)cc1 (centres undefined) returned TDP1 cell noCPT 23.1µM*, KB-V1 MDR tox inactive, TDP1 cell CPT 23.1µM* and KB-3-1 tox inactive.
Screening Cn1c(-c2ccc(F)cc2)cnc1NCc1ccccc1F returned TDP1 cell noCPT 23.1µM*, KB-V1 MDR tox inactive, HT1080NT lethal 0.7%, TDP1 cell CPT -28.2%, KB-3-1 tox inactive and HT1080 IDH1KD tx 0.1%.
Screening CN(C)Cc1ccccc1-c1cncnc1Nc1ccncc1 returned TDP1 cell noCPT -17.3% and TDP1 cell CPT -6.1%.
`COc1ccc(CN2C(=NC(=O)C3CCCCC3)SC3CS(=O)(=O)CC32)cc1` (centres undefined) gave TDP1 cell noCPT 17.8%, KB-V1 MDR tox inactive, HT1080NT lethal 20.0%, TDP1 cell CPT -0.7%, KB-3-1 tox inactive and HT1080 IDH1KD tx -4.5%.
CC(C)C(=O)N1CCC2(CC1)Oc1ccc(F)cc1C(=O)C21CC(c2ccc(Cl)cc2)=NO1 (centres undefined) was read as TDP1 cell noCPT inconclusive, KB-V1 MDR tox inconclusive, HT1080NT lethal -3.0%, TDP1 cell CPT inconclusive, KB-3-1 tox inactive and HT1080 IDH1KD tx -9.0%.
Screening OCC1(O)OC[C@@H](O)[C@H]1O (some centres undefined) returned TDP1 cell noCPT 10.5%, KB-V1 MDR tox inactive, HT1080NT lethal -0.1%, TDP1 cell CPT -11.8%, KB-3-1 tox inactive and HT1080 IDH1KD tx -2.9%.
For O=C(NC1CC1)c1ccc(Cn2c(SCc3ccc(F)cc3)nc3cccnc32)cc1 the results were TDP1 cell noCPT -28.7% and TDP1 cell CPT -29.6%.
Screening CCCCCCCNC(=O)C1(CC2CC(c3ccc(Cl)cc3)=NO2)CCN(C(=O)c2ccccc2)CC1 (centres undefined) returned TDP1 cell noCPT inconclusive, KB-V1 MDR tox inactive, HT1080NT lethal 3.9%, TDP1 cell CPT inconclusive, KB-3-1 tox inactive and HT1080 IDH1KD tx 14.6%.
Screening Cc1cc(C)c(S(=O)(=O)Nc2ccc(O)cc2)cc1C returned TDP1 cell noCPT 20.6µM*, KB-V1 MDR tox inactive, HT1080NT lethal -1.6%, TDP1 cell CPT inconclusive, KB-3-1 tox inactive and HT1080 IDH1KD tx -1.4%.
`CCCCOc1ccccc1C1NC(=O)NC(C)=C1C(=O)OCCOC` (centres undefined) gave TDP1 cell noCPT -0.4%, KB-V1 MDR tox inconclusive, HT1080NT lethal -0.2%, TDP1 cell CPT -2.5%, KB-3-1 tox inactive and HT1080 IDH1KD tx -3.3%.
Screening c1cncc(-c2cc(-n3ccnc3)ncn2)c1 returned TDP1 cell noCPT -14.0% and TDP1 cell CPT inconclusive.
